Among the test systems are MAPKAPK5; MARK1; MARK2; MARK3; MARK4; MAST1; MELK; MERTK; MET; MKK7; MKNK1; MKNK2.
What all share (details): concentration: 1 μM,replicates: in singlicate; n = 1
For the next assay, the system named is T1, MEK1.
T1 construct: gene MAP2K1

Another assay deals with T2, MEK2.
T2 construct: gene MAP2K2

The next assay has as its system T3, MEK3.
T3 construct: gene MAP2K3

For another assay, the system named is T4, MEK4.
T4 construct: gene MAP2K4

Another assay concerns T5, MEK5.
T5 construct: gene MAP2K5

Another assay has as its system T6, MEK6.
T6 construct: gene MAP2K6

Another assay concerns T7, MINK.
T7 construct: gene MINK1

In the next assay the test system is T8, MLCK.
T8 construct: gene MYLK3
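Note: KINOMEscan kinase panel screen.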

Consider `NC(=O)Nc1sc(-c2ccc(F)cc2)cc1C(N)=O` [GW789449], for which the “%Inh” value in the assay on MAPKAPK5 amounted to 0%; in the assay on MARK1, 0%; in the assay with MARK2, 8%; in the assay on MARK3 it was 0%; in the assay with MARK4, 1%; in the assay with MAST1, 46%. Besides, the “%Inh” value in the assay on MEK1 turned out to be 30%; with MEK2, 40%; in the assay on MEK3, 83%; with MEK4, 24%; in the assay on MEK5, 89%; in the assay on MEK6 it was 21%. The “%Inh” value with MELK stood at 12%; in the assay on MERTK, 10%; in the assay on MET, 12%; in the assay on MINK, 60%; with MKK7, 0%; in the assay on MKNK1, 8%. Further, the “%Inh” value in the assay on MKNK2 and in the assay on MLCK was 0% each time.

For the compound `FC(F)(F)c1cc(Br)cc(Nc2nccc(-c3cnn4ncccc34)n2)c1` [GW810578], the “%Inh” value was 0% in the assay on MAPKAPK5; 0% in the assay with MARK1; 0% in the assay with MARK2; 0% in the assay with MARK3; 0% with MARK4; 45% with MAST1. In addition, the “%Inh” value was 3% in the assay with MEK1; 14% in the assay with MEK2; 90.3% with MEK3; 21% in the assay with MEK4; 35% in the assay on MEK5; 12% with MEK6. The “%Inh” value in the assay on MELK worked out at 7%; in the assay with MERTK, 14%; in the assay on MET, 0%; in the assay on MINK, 3%; in the assay with MKK7, 0%; with MKNK1, 19%. The “%Inh” value with MKNK2 is on record as 0%; in the assay with MLCK, 32%.

In the case of `CC(C(=O)NC1CCN(c2ccnc(Nc3ccc(F)cc3)n2)C1)c1ccc(Cl)cc1` (centres unmarked) [GSK1379713], the “%Inh” value with MAPKAPK5 is given as 18%; with MARK1, 0%; in the assay on MARK2 it was 0%; with MARK3, 0%; with MARK4 it was 1%; with MAST1, 11%. In addition, the “%Inh” value in the assay on MEK1 was 0%; in the assay with MEK2, 0%; in the assay on MEK3, 0%; in the assay on MEK4, 10%; in the assay on MEK5, 7%; in the assay on MEK6 it was 0%. Besides, the “%Inh” value in the assay with MELK amounted to 0%; in the assay with MERTK, 0%; in the assay on MET, 0%; in the assay on MINK it was 0%; in the assay with MKK7 it was 0%; in the assay with MKNK1 it was 5%. The “%Inh” value with MKNK2 and in the assay on MLCK was 0% in each case.

Regarding `O=C(NCC1CC1)c1ccc(-c2cc(C(=O)NC3CC3)ccc2F)cc1` [GW810445], the “%Inh” value in the assay with MAPKAPK5 came to 0%; with MARK1, 0%; in the assay on MARK2 it was 0%; with MARK3, 0%; in the assay on MARK4, 2%; with MAST1 it was 36%. In addition, the “%Inh” value came to 2% with MEK1; 13% in the assay with MEK2; 0% in the assay with MEK3; 0% with MEK4; 0% with MEK5; 5% in the assay with MEK6. Further, the “%Inh” value with MELK is 17%; in the assay with MERTK it was 0%; in the assay with MET, 0%; with MINK it was 0%; in the assay with MKK7, 8%; in the assay on MKNK1, 3%. Besides, the “%Inh” value in the assay with MKNK2 and with MLCK was 0% in each case.

Turning to `COc1cc(Nc2nccc(N3CCC(NC(=O)c4cccc(C#N)c4)C3)n2)cc(OC)c1OC` (centres unmarked) [GSK1379751], the “%Inh” value turned out to be 0% in the assay with MAPKAPK5; 100% in the assay on MARK1; 0% in the assay with MARK2; 0% with MARK3; 100% in the assay with MARK4; 0% in the assay with MAST1. The “%Inh” value with MEK1 is given as 0%; with MEK2, 0%; in the assay with MEK3 it was 0%; in the assay with MEK4, 19%; with MEK5, 85%; in the assay on MEK6, 0%. The “%Inh” value stood at 0% in the assay with MELK; 9% with MERTK; 6% in the assay on MET; 0% in the assay on MINK; 16% in the assay on MKK7; 0% with MKNK1. Further, the entries for the “%Inh” value with MKNK2 and in the assay with MLCK were 67% and 0%, respectively.

Take `CN1CCN(CCCNc2nccc(-c3c(-c4ccc(F)cc4)nn4cc(C(N)=O)ccc34)n2)CC1` [GW622475]: the “%Inh” value is recorded as 0% with MAPKAPK5; 9% in the assay with MARK1; 15% in the assay on MARK2; 0% in the assay on MARK3; 21% in the assay on MARK4; 0% in the assay with MAST1. Besides, the “%Inh” value with MEK1 is 0%; in the assay with MEK2 it was 18%; in the assay on MEK3, 0%; with MEK4, 12%; in the assay on MEK5 it was 42%; in the assay on MEK6 it was 0%. The “%Inh” value stood at 91.9% in the assay with MELK; 49% with MERTK; 32% in the assay on MET; 71% in the assay with MINK; 0% in the assay on MKK7; 10% in the assay with MKNK1. The “%Inh” value in the assay on MKNK2 and in the assay on MLCK was 0% throughout.

With `Cn1ccc2ncnc(Oc3ccc(NC(=O)Nc4cc(C(C)(C)C)on4)c(Cl)c3)c21`, the “%Inh” value with MAPKAPK5 came out at 50%; in the assay on MARK1, 4%; with MARK2, 0%; in the assay on MARK3, 0%; in the assay with MARK4, 14%; in the assay on MAST1 it was 0%. Also, the “%Inh” value in the assay on MEK1 was 23%; with MEK2 it was 41%; in the assay on MEK3, 15%; with MEK4, 9%; with MEK5, 71%; with MEK6, 7%. Besides, the “%Inh” value with MELK is on record as 20%; in the assay on MERTK, 94.8%; in the assay on MET, 48%; with MINK, 91.6%; in the assay on MKK7, 0%; in the assay on MKNK1, 3%. In addition, the “%Inh” value in the assay with MKNK2 is 90%; in the assay on MLCK, 7%.

Take `Cn1ccc2ncnc(Oc3ccc(NC(=O)Nc4ccnc(C(F)(F)F)c4)c(Cl)c3)c21`: the “%Inh” value in the assay on MAPKAPK5, in the assay on MARK1, with MARK2, in the assay on MARK3, with MARK4 and with MAST1 was 0% each time. Also, the “%Inh” value in the assay on MEK1 was determined as 4%; with MEK2, 15%; in the assay on MEK3, 8%; with MEK4, 0%; in the assay on MEK5 it was 9%; in the assay with MEK6 it was 0%. Besides, the “%Inh” value was found to be 0% with MELK; 23% with MERTK; 2% in the assay on MET; 0% in the assay with MINK; 0% with MKK7; 0% in the assay on MKNK1. Besides, the “%Inh” value in the assay with MKNK2 and with MLCK was 0% in each case.

`Cn1ccc2ncnc(Oc3ccc(NC(=O)Nc4cncc(C(F)(F)F)c4)c(Cl)c3)c21`: the “%Inh” value in the assay on MAPKAPK5 is listed as 0%; in the assay with MARK1, 0%; in the assay on MARK2 it was 23%; with MARK3, 0%; in the assay on MARK4, 11%; in the assay on MAST1, 6%. Further, the “%Inh” value in the assay with MEK1 is 0%; in the assay on MEK2, 0%; in the assay on MEK3, 0%; in the assay with MEK4 it was 1%; in the assay with MEK5, 22%; in the assay with MEK6, 0%. Further, the “%Inh” value in the assay with MELK was 0%; in the assay on MERTK it was 81%; in the assay with MET it was 12%; with MINK, 0%; in the assay with MKK7 it was 0%; in the assay with MKNK1, 0%. Besides, the “%Inh” value with MKNK2 and in the assay on MLCK was 0% each time.

Turning to `N#Cc1cccc(C(=O)NC2CCN(c3ccnc(Nc4ccc(F)cc4)n3)C2)c1` (centres unmarked) [GSK1379708], the “%Inh” value in the assay on MAPKAPK5 worked out at 0%; with MARK1 it was 0%; in the assay with MARK2, 0%; in the assay with MARK3 it was 0%; in the assay on MARK4, 16%; with MAST1, 0%. Further, the “%Inh” value with MEK1 came out at 0%; with MEK2 it was 0%; in the assay with MEK3, 0%; in the assay with MEK4, 17%; in the assay on MEK5, 12%; with MEK6 it was 0%. The “%Inh” value in the assay on MELK is given as 0%; with MERTK, 49%; with MET, 18%; with MINK, 0%; in the assay with MKK7 it was 0%; in the assay on MKNK1, 0%. Besides, the “%Inh” value in the assay on MKNK2 and with MLCK was 0% throughout.

For the origin of these results see PMC5540273 (PLoS ONE, 2017).
